These results are taken from PubChem BioAssay (NCI).

Assay [1] in a line: NCI Yeast Anticancer Drug Screen. Data for the rad50 strain (AID 155).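 Also: 0% = growth of vehicle-only cultures of the same strain.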 Conditions: S. cerevisiae rad50 strain growth inhibition, stronger effect = higher value. The essentials:
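Vehicle-treated cultures provide the reference for the growth inhibition reported for compound-exposed, repair-deficient yeast.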

The nature of assay [2]: NCI Yeast Anticancer Drug Screen. Data for the mec2-1 strain (AID 157). Conditions: S. cerevisiae mec2-1 strain, stronger effect = higher value. In a few lines:
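Each compound was tested on mec2-1 yeast, a strain altered in DNA damage repair or cell cycle control. Growth inhibition is reported relative to vehicle.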

Assay [3] in a line: NCI Yeast Anticancer Drug Screen. Data for the sgs1 mgt1 strain (AID 161).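 Also: 0% = growth of cultures given vehicle only.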 Conditions: S. cerevisiae sgs1 mgt1 strain, stronger effect = higher value. In a few lines: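 Read-out: growth inhibition vs vehicle controls. Cells: mutant yeast strain deficient in DNA damage repair.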
Assay [4] can be described thus: NCI Yeast Anticancer Drug Screen. Data for the cln2 rad14 strain (AID 165).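 Also: 0% = growth equal to vehicle treated cultures.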 The following applies: S. cerevisiae cln2 rad14 strain, stronger effect = higher value. The essentials: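 Test compounds were added to cln2 rad14 yeast cultures; inhibition of growth was then determined by comparison with vehicle treatment.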
A short description of assay [5]: NCI Yeast Anticancer Drug Screen. Data for the bub3 strain (AID 167). The following applies: S. cerevisiae bub3 mutant strain, stronger effect = higher value. In a few lines: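 Mutant yeast screening strain plus compound; vehicle-treated cultures serve as the 0% inhibition reference.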
A short description of assay [6]: NCI Yeast Anticancer Drug Screen. Data for the mlh1 rad18 strain (AID 175). Conditions: S. cerevisiae mlh1 rad18 strain growth inhibition, stronger effect = higher value. In a few lines:
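Inhibition values reflect reduced growth of mutant yeast versus vehicle-treated controls following compound exposure; the mutations affect DNA damage repair.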

Where [7] appears, read: at 5.0 µM (retest, dose inferred, filed as 0.5).
[8] abbreviates: at 50.0 µM (retest, dose inferred, filed as 5.0).

Molecules are shown by their SMILES. The panel holds about 79,000 compounds, 15% with a hit somewhere; the sample as a whole holds those more often. Unmarked numbers belong to inactive results. Activity calls are given as the source filed them. Rule as the data show it: active = growth inhibition above about 70%; inactive = the rest.

On to `N#CC(C#N)=Cc1c(O)ccc2ccccc12`, for which the growth inhibition was 15% in assay [1] (setting [7]); 76% (active) in assay [1] (setting [8]); 78.5% (active) in assay [1] (at 50.0 µM); -2% in assay [2] (setting [7]); 45% in assay [2] (setting [8]); 51.3% in assay [2] (at 50.0 µM). The growth inhibition in assay [3] (setting [7]) was 2%; in assay [3] (setting [8]), 32%; in assay [3] (at 50.0 µM) it was 66%; in assay [4] (setting [7]) it was 18%; in assay [4] (setting [8]), 48%; in assay [4] (at 50.0 µM) it was 61.2%. Moreover, the growth inhibition was 10% in assay [5] (setting [7]); 62% in assay [5] (setting [8]); 68% in assay [5] (at 50.0 µM); 19% in assay [6] (setting [7]); 81% (active) in assay [6] (setting [8]); 81.5% (active) in assay [6] (at 50.0 µM).

Consider `N#C[S-].[Ce+3].c1cnc2c(c1)ccc1cccnc12.c1cnc2c(c1)ccc1cccnc12.c1cnc2c(c1)ccc1cccnc12`, for which the growth inhibition was 96% (active) in assay [1] (setting [7]); 99% (active) in assay [1] (setting [8]); 92% (active) in assay [1] (at 50.0 µM); 99% (active) in assay [2] (setting [7]); 100% (active) in assay [2] (setting [8]); 94.8% (active) in assay [2] (at 50.0 µM). Further, the growth inhibition in assay [3] (setting [7]) is 100% (active); in assay [3] (setting [8]) it was 100% (active); in assay [3] (at 50.0 µM), 91% (active); in assay [4] (setting [7]) it was 94% (active); in assay [4] (setting [8]), 98% (active); in assay [4] (at 50.0 µM), 93.5% (active). The growth inhibition is 99% (active) in assay [5] (setting [7]); 99% (active) in assay [5] (setting [8]); 93% (active) in assay [5] (at 50.0 µM); 97% (active) in assay [6] (setting [7]); 99% (active) in assay [6] (setting [8]); 92.8% (active) in assay [6] (at 50.0 µM).

On to `COc1ccc(Br)c(/C=C/[N+](=O)[O-])c1`, for which the growth inhibition was 23% in assay [1] (setting [7]); 90% (active) in assay [1] (setting [8]); 99.5% (active) in assay [1] (at 50.0 µM); 11% in assay [2] (setting [7]); 96% (active) in assay [2] (setting [8]); 99.7% (active) in assay [2] (at 50.0 µM). Also, the growth inhibition in assay [3] (setting [7]) was 16%; in assay [3] (setting [8]), 82% (active); in assay [3] (at 50.0 µM), 99.7% (active); in assay [4] (setting [7]), 0%; in assay [4] (setting [8]), 65%; in assay [4] (at 50.0 µM), 11.7%. Besides, the growth inhibition in assay [5] (setting [7]) is 5%; in assay [5] (setting [8]), 92% (active); in assay [5] (at 50.0 µM) it was 95.5% (active); in assay [6] (setting [7]), 6%; in assay [6] (setting [8]), 96% (active); in assay [6] (at 50.0 µM), 87.8% (active).

In the case of `Cc1cc(CCN)c(C)c2c1oc1ccccc12`, the growth inhibition in assay [1] (setting [7]) is -9%; in assay [1] (setting [8]) it was 95% (active); in assay [1] (at 50.0 µM) it was 98.5% (active); in assay [2] (setting [7]), -7%; in assay [2] (setting [8]), 88% (active); in assay [2] (at 50.0 µM), 70.2% (active). The growth inhibition in assay [3] (setting [7]) is -7%; in assay [3] (setting [8]), 99% (active); in assay [3] (at 50.0 µM), 98.8% (active); in assay [4] (setting [7]), -5%; in assay [4] (setting [8]), 98% (active); in assay [4] (at 50.0 µM) it was 62.8%. Besides, the growth inhibition in assay [5] (setting [7]) was -22%; in assay [5] (setting [8]), 96% (active); in assay [5] (at 50.0 µM) it was 93% (active); in assay [6] (setting [7]), -6%; in assay [6] (setting [8]), 98% (active); in assay [6] (at 50.0 µM), 98.6% (active).

As for `COc1cc(C(CC(=O)N(CCCl)CCCl)c2ccc3c(c2)OCO3)cc(OC)c1OC` (configuration not stated), the growth inhibition is 3% in assay [1] (setting [7]); 0% in assay [1] (setting [8]); 6.9% in assay [1] (at 50.0 µM); 0% in assay [2] (setting [7]); -2% in assay [2] (setting [8]); 10.1% in assay [2] (at 50.0 µM). The growth inhibition in assay [3] (setting [7]) was 13%; in assay [3] (setting [8]), 2%; in assay [3] (at 50.0 µM), 20.8%; in assay [4] (setting [7]) it was 0%; in assay [4] (setting [8]), -15%; in assay [4] (at 50.0 µM), 25.5%. The growth inhibition in assay [5] (setting [7]) was 2%; in assay [5] (setting [8]) it was -2%; in assay [5] (at 50.0 µM), -2.7%; in assay [6] (setting [7]), -2%; in assay [6] (setting [8]), 0%; in assay [6] (at 50.0 µM), 46.1%.

Turning to `O=C(CCl)OCc1ccccc1`, the growth inhibition was 1% in assay [1] (setting [7]); 14% in assay [1] (setting [8]); 34.1% in assay [1] (at 50.0 µM); 3% in assay [2] (setting [7]); 21% in assay [2] (setting [8]); 30.7% in assay [2] (at 50.0 µM). In addition, the growth inhibition in assay [3] (setting [7]) is 0%; in assay [3] (setting [8]) it was 18%; in assay [3] (at 50.0 µM), 10.3%; in assay [4] (setting [7]) it was 5%; in assay [4] (setting [8]), 10%; in assay [4] (at 50.0 µM), -21.9%. Also, the growth inhibition in assay [5] (setting [7]) was -3%; in assay [5] (setting [8]) it was 5%; in assay [5] (at 50.0 µM) it was 5.4%; in assay [6] (setting [7]), 5%; in assay [6] (setting [8]) it was 20%; in assay [6] (at 50.0 µM), 55%.

With `O=S(O)O.O=S(O)O.[Co].[NH2-].[NH2-].[NH2-].[NH2-]`, the growth inhibition in assay [1] (setting [7]) was 7%; in assay [1] (setting [8]) it was 21%; in assay [1] (at 50.0 µM), -5.55%; in assay [2] (setting [7]), -1%; in assay [2] (setting [8]), 7%; in assay [2] (at 50.0 µM) it was 29.4%. In addition, the growth inhibition in assay [3] (setting [7]) was 20%; in assay [3] (setting [8]), 22%; in assay [3] (at 50.0 µM) it was 2.5%; in assay [4] (setting [7]) it was 33%; in assay [4] (setting [8]) it was 16%; in assay [4] (at 50.0 µM), 47.9%. Also, the growth inhibition in assay [5] (setting [7]) is 12%; in assay [5] (setting [8]) it was 5%; in assay [5] (at 50.0 µM), -5.25%; in assay [6] (setting [7]), 3%; in assay [6] (setting [8]), 26%; in assay [6] (at 50.0 µM), 16%.

For `C[PH+](C)C.C[PH+](C)C.[Au]`, the growth inhibition in assay [1] (setting [7]) is 36%; in assay [1] (setting [8]) it was 70% (active); in assay [1] (at 50.0 µM) it was 85.7% (active); in assay [2] (setting [7]), 30%; in assay [2] (setting [8]), 89% (active); in assay [2] (at 50.0 µM), 91.8% (active). Further, the growth inhibition in assay [3] (setting [7]) is 59%; in assay [3] (setting [8]) it was 82% (active); in assay [3] (at 50.0 µM), 91% (active); in assay [4] (setting [7]), 18%; in assay [4] (setting [8]) it was 32%; in assay [4] (at 50.0 µM), 88% (active). Also, the growth inhibition in assay [5] (setting [7]) was 27%; in assay [5] (setting [8]), 57%; in assay [5] (at 50.0 µM) it was 89.5% (active); in assay [6] (setting [7]), 68%; in assay [6] (setting [8]), 91% (active); in assay [6] (at 50.0 µM), 89% (active).

With `NCCCN1CCN(CCCN2CC2)CC1`, the growth inhibition in assay [1] (setting [7]) is 1%; in assay [1] (setting [8]), 84% (active); in assay [1] (at 50.0 µM), 93.9% (active); in assay [2] (setting [7]) it was 1%; in assay [2] (setting [8]), 30%; in assay [2] (at 50.0 µM), 58.3%. Further, the growth inhibition in assay [3] (setting [7]) is -1%; in assay [3] (setting [8]), 83% (active); in assay [3] (at 50.0 µM), 85.3% (active); in assay [4] (setting [7]), -1%; in assay [4] (setting [8]), 92% (active); in assay [4] (at 50.0 µM) it was 93.5% (active). For the same compound, the growth inhibition is 0% in assay [5] (setting [7]); 80% (active) in assay [5] (setting [8]); 86.5% (active) in assay [5] (at 50.0 µM); -1% in assay [6] (setting [7]); 71% (active) in assay [6] (setting [8]); 89.8% (active) in assay [6] (at 50.0 µM).
